Screens (PubChem BioAssay)
aSyn rescue: inhibitors of alpha-synuclein toxicity in yeast. Yeast expressing alpha-synuclein, growth rescue, BacTiter-Glo, 24 h. Potency, µM (titrated, usually from 46.1 µM), usual class: activators. hit rate 0.14% among 370,000; also: nearly all actives have a fitted effect of over 65% in size
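Rescue of yeast growth: cells expressing toxic alpha-synuclein, induced in galactose at OD600 0.02, incubated with compound 24 h at 30 C. ATP luminescence quantified growth; inhibitors of toxicity appear as activators.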
Abeta rescue: A-beta toxicity reversal in yeast | yeast expressing A-beta42, growth rescue, OD600, 48 h; response scale: 0% DMSO, 100% iron-clioquinol control | Potency, µM (highest dose often 46.1 µM), most hits filed as activators | hit rate 0.063% among 410,000 | AID 1347071; also: nearly all actives have a fitted effect of over 55% in size
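Yeast growth medium received pinned compounds, then yeast cells expressing toxic A-beta were added; plates incubated at 30 C for 48 hr. Growth read as absorbance at 600 nm, normalized to DMSO and equimolar FeCl3 plus clioquinol controls.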
FUS suppressor: suppressors of FUS proteinopathy in yeast; hit rate 0.24% among 390,000; Potency, µM (doses to about 76.6 µM), hits mostly activators; S. cerevisiae FUS-expressing, growth rescue, OD600, 24 h; also: nearly all actives have a fitted effect of over 55% in size
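Cultures pregrown in 2.5% raffinose medium are shifted to minimal medium containing 2% galactose to express toxic FUS. Compounds are tested at several concentrations. After 24hr at 30C, growth is quantified at 600 nm absorbance.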
TDP43 rescue: TDP-43 toxicity inhibition in yeast. TDP-43 expressing yeast growth rescue, BacTiter-Glo, 24 h. Potency, µM (series often up to 46.1 µM), usual class: activators. hit rate 1.8% among 410,000. AID 652104; also: nearly all actives have a fitted effect of over 50% in size
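Readout is BacTiter-Glo luminescence of cell growth, so inhibitors register as activators. TDP-43-expressing yeast at OD600=0.02 in galactose medium, after raffinose pregrowth to mid-log, were incubated with compound for 24 hr at 30 deg C.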
Akt phos inh: Akt phosphorylation inhibition | Neuro2A IGF-stimulated pAkt S473 HTRF, 20 min; stronger effect = lower value | activity change, % for hits at 50 µM | hit rate 0.32% among 360,000 | AID 651550; in the data active = activity change below about -80%; inconclusive = mostly about -51% to -80%
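Neuro2A cells (4,500/well, DMEM with 0.5% FBS) were treated with compound at a single 50 µM final concentration, stimulated with 6 nM IGF for 20 min at 37 °C, and lysed. Phospho-Akt Ser473 was read by HTRF as 665/615 ratio ×10^4.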
Large screens that a line does not name were inactive; ! = repeats disagree. In the library only some 2.3% were active in any assay of this set; here they are far more common. Unless noted, calls follow the shape of the dose curve; as a rule, active = well fitted curve in the direction sought with a large enough effect; inconclusive = small, poorly fitted or top-dose-only effect, or another doubt; inactive = no such curve, though single readings can be large; an effect the other way counts as inactive or inconclusive.

Cc1cccc(N2CCN(C(=O)/C=C/c3cccs3)CC2C)c1 (centres undefined)	Abeta rescue inconclusive (no result: TDP43 rescue)
O=C(Nc1cccc(C(F)(F)F)c1)c1cccc2c(-c3cccnc3)coc12	TDP43 rescue 16µM
CC1=C(C(=O)Nc2ccc(C)cc2C)C(c2cccn2C)n2ncnc2N1 (centres undefined)	none (no result: Akt phos inh)
COc1ccc(CNC(=O)CCC(=O)N2CC3CCCN3c3ccccc32)cc1 (centres undefined)	none (no result: aSyn rescue, Akt phos inh)
Cc1cccc(N2CCN(C(=O)CSc3ccsc3[N+](=O)[O-])CC2C)c1 (centres undefined)	Abeta rescue inconclusive, TDP43 rescue 18µM
NC(=O)CC12CC3CC(C1)CC(CC(N)=O)(C3)C2	Akt phos inh -82%
Cc1ccc(N(CC(=O)N2CCN(c3ccc(F)cc3)CC2)S(=O)(=O)c2c(C)noc2C)cc1	Abeta rescue inconclusive, TDP43 rescue 15.8µM!
O=C(NCc1ccc(F)cc1)c1cc2cccc3c2n1CCS3	TDP43 rescue 14µM (no result: aSyn rescue, Akt phos inh)
Cc1nn(C(C)C(=O)NC2CCCCC2)c(=O)c2c1sc1ccccc12 (centres undefined)	none (no result: aSyn rescue, Akt phos inh)
O=C(N/N=C/c1cc([N+](=O)[O-])cc(Br)c1O)C12CC3CCC(CC(C3)C1)C2	TDP43 rescue 4.47µM
Cc1ccc(-c2nc3sc(CCNC(=O)c4ccc(C)c(C)c4)c(C)n3n2)cc1	none (no result: aSyn rescue, Akt phos inh)
N/C(=N\OC(=O)c1ccc2c(c1)OCO2)c1ccc(Cl)cc1	TDP43 rescue 3.2µM
Cc1cc2oc(C(=O)Nc3sc4c(c3C(=O)NCC3CCCO3)CCCC4)cc(=O)c2cc1C (centres undefined)	none (no result: aSyn rescue, Akt phos inh)
Cc1cnc(NC(=O)CSc2ccc(Cl)cc2)s1	Abeta rescue inconclusive, TDP43 rescue 11µM
CCN(CC)c1ccc(N2C(=O)/C(=C/c3cccs3)SC2=S)cc1	Akt phos inh -102.8%
COc1cccc(CNc2nc3cc(-c4ccc(OC)cc4C)sc3c(=O)n2C)c1	TDP43 rescue 20µM
Cc1ccc(-c2csc(NC(=O)c3c(C)noc3C)n2)cc1C	Abeta rescue inconclusive, TDP43 rescue inconclusive
Cc1nc2sc(C#N)c(N)c2c2c1CCCC2	TDP43 rescue inconclusive
CCCc1nc(SCC(=O)N2CCC(Cc3ccccc3)CC2)c2c(=O)n(C)c(=O)n(C)c2n1	TDP43 rescue 35µM
COc1ccc(-n2ncc(N(C)n3cccc3)c(Cl)c2=O)cc1	Akt phos inh -115%
COc1ccc(CN(CC2CCC(C(=O)O)CC2)C(=S)Nc2cc(C)ccc2C)cc1 (centres undefined)	TDP43 rescue 22.4µM
COc1cccc(/C(=N/O)C2CC2c2ccc(Cl)cc2)c1 (centres undefined)	TDP43 rescue 15.8µM
COc1ccc2c(c1)c(=O)c(S(=O)(=O)c1ccc(C)c(C)c1)cn2CC(=O)Nc1ccccc1	FUS suppressor 13µM (no result: aSyn rescue, Akt phos inh)
CCCCCCCn1c(NC(=O)CC)nc2ccccc21	aSyn rescue inconclusive, Abeta rescue 22µM, TDP43 rescue inconclusive
COc1ccc(C2Nc3ccccc3C(=O)N2Cc2ccco2)cc1COc1c(C)cc(NC(C)=O)cc1C (centres undefined)	FUS suppressor 10µM (no result: aSyn rescue, Abeta rescue, TDP43 rescue, Akt phos inh)
Cc1ccc(SCC(=O)O/N=C(\N)c2cccnc2)cc1	TDP43 rescue 10µM
CC1=C(C(=O)Nc2ccc(C)cc2Cl)C2(CCCCCC2)OC1=O	none (no result: aSyn rescue, Akt phos inh)
Fc1cccc(NCc2cccn2-c2nnc(N3CCOCC3)s2)c1	aSyn rescue 22µM (no result: Akt phos inh)
CC(=O)OC1CCC2(C)C(CCC3C4CC=C(C(C)=O)C4(C)OC(=O)CC32)C1 (centres undefined)	none
COC(=O)CN(c1ccc(C)c(Cl)c1)S(C)(=O)=O	Akt phos inh -90%
COC(=O)[C@]12C[C@H](CC(=O)N3CCN(C(=O)c4ccco4)CC3)C(=O)N(Cc3cccc4ccccc34)C1=C[C@H](C1CCCC1)O[C@@H]2C	FUS suppressor 16µM (no result: aSyn rescue, Abeta rescue, TDP43 rescue, Akt phos inh)
O=C(CSc1nc2c([nH]c3ccccc32)c(=O)n1-c1ccc(F)cc1)N1CCCc2ccccc21	none (no result: Akt phos inh)
COc1ccc(C2=CC(c3cc(Br)ccc3F)n3c(nc4ccccc43)N2)cc1 (centres undefined)	TDP43 rescue inconclusive (no result: aSyn rescue, Akt phos inh)
c1ccc2c(c1)oc1c(NCCCN3CCOCC3)ncnc12	Akt phos inh -109.0%
CCc1nc2c(OCc3ccc(Cl)cc3Cl)cccn2c1N(C)C(=O)c1ccccc1F	FUS suppressor inconclusive, TDP43 rescue 18µM
